# TDP1 cell noCPT: qHTS for Inhibitors of human tyrosyl-DNA phosphodiesterase 1 (TDP1): qHTS in cells in absence of CPT. Potency, µM (top dose mostly 46.2 µM), actives largely listed as inhibitors. hit rate 15% among 420,000. DT40 Tdp1-/- hTDP1 cells, no CPT, ATP luminescence, 48 h; note: nearly all actives have a fitted effect of over 55% in size
#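 Growth kinetics read by CellTiter-Glo luminescence after ≥48 hr at 37 °C. Cells: DT40 Tdp1-/- stably carrying human TDP1, 400 per well, compound exposure in the absence of CPT (DMSO vehicle).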
# HT1080 IDH1KD tx: HT-1080 IDH1 knockdown cell toxicity (counter line); HT-1080 IDH1 knockdown viability, ATP luminescence, 48 h; Potency, µM (series often up to 46.1 µM), actives largely listed as cytotoxic; hit rate 2% among 360,000; AID 686971
#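 Using the IDH1-knockdown HT-1080 line run in the same batch and compound series as the NT line, viability after 48 h at 37 °C was determined by CellTiter-Glo luminescence and expressed as % activity.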
# KB-V1 MDR tox: KB-V1 MDR subline cytotoxicity. Potency, µM (series often up to 46.1 µM), most hits filed as cytotoxic. KB-V1 MDR cells viability, CellTiter-Glo, 72 h. hit rate 3.4% among 400,000; note: nearly all actives have a fitted effect of over 60% in size
#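 Cytotoxicity toward P-gp-expressing KB-V1 cells was determined as loss of CellTiter-Glo luminescence after 72 h at 37 degrees C. Compounds were tested in quantitative HTS format across a concentration range, with curves fitted to normalized data.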
# HT1080-NT tox: kills 2HG-producing HT-1080-NT fibrosarcoma cells; Potency, µM (series often up to 46.1 µM), actives largely listed as cytotoxic; HT-1080-NT fibrosarcoma viability, CellTiter-Glo ATP luminescence, 48 h; hit rate 1.6% among 360,000;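 note: NT is the 2HG producing partner of a matched IDH1 knockdown line; nearly all actives have a fitted effect of over 55% in size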
#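 Viability by CellTiter-Glo luminescence after 48 h compound exposure at 37C of HT-1080-NT cells (750/well, RPMI, 5% FBS). % activity scaled between DMSO wells and medium-only wells, then curve-fitted and categorized by curve class.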
# KB-3-1 cytotox: kills parental KB-3-1 adenocarcinoma cells | KB-3-1 viability, CellTiter-Glo ATP luminescence, 72 h | Potency, µM (highest dose often 46.1 µM), actives largely listed as cytotoxic | AID 1347075 | hit rate 1.4% among 400,000; note: nearly all actives have a fitted effect of over 60% in size
#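 Luminescent ATP read-out (CellTiter-Glo) measures survival of drug-naive KB-3-1 cells after 72 h compound exposure at 37 °C. Titration series was screened from lowest to highest concentration, with DMSO vehicle plates as background controls.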
# TDP1 cell CPT: growth inhibition of DT40 Tdp1-/-;hTDP1 cells with camptothecin (screen for TDP1 inhibitors) | chicken DT40 Tdp1-/-;hTDP1 cells + 20 nM CPT, ATP luminescence, 48 h | Potency, µM (doses to about 46.2 µM), actives largely listed as inhibitors | hit rate 12% among 420,000 | AID 686979; note: nearly all actives have a fitted effect of over 55% in size
#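 Chicken DT40 Tdp1-/- cells complemented with human TDP1, 400 cells/well, exposed to compounds plus 20 nM camptothecin for at least 48 h at 37 C; viability read as ATP content by CellTiter-Glo luminescence.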
# A number is an active result; 0 = inactive; ? = inconclusive; - = no result shown; ! = a repeat was not active. Sampled rows, rich in hits. Any-hit rate of the full collection: about 19%. Calls come from the whole dose curve; as a rule, active = well fitted curve in the direction sought with a large enough effect; inconclusive = small, poorly fitted or top-dose-only effect, or another doubt; inactive = no such curve, though single readings can be large; an effect the other way counts as inactive or inconclusive.
SMILES,TDP1 cell noCPT,HT1080 IDH1KD tx,KB-V1 MDR tox,HT1080-NT tox,KB-3-1 cytotox,TDP1 cell CPT
CCc1c(C(=O)OC)ncc2[nH]c3cc(OC)c(OC)cc3c12,6.51µM,-,-,-,-,8.2µM
CC1CCCCC1NC(=O)CNC(=S)N1CC2CC(C1)c1cccc(=O)n1C2 (stereo not given),0,0,0,0,0,0
COc1ccc([C@@H]2COc3c(ccc4c3C=CC(C)(C)O4)C2)c(OC)c1,0,0,0,0,0,0
CCCCCCCCCCCCCCCC[n+]1ccccc1,0.326µM,10.3µM,?,11.6µM,5.8µM!,0.651µM
O=C(c1csnn1)N1CCC[C@@]2(CCN(Cc3ccncc3)C2)C1,0,-,-,-,-,0
Cc1cc(Cc2c(O)[nH]c(=S)[nH]c2=O)ccc1OC(C)C,0,0,0,0,0,0
C=C1C(=O)O[C@@H]2C[C@@H](C)[C@@H]3C=CC(=O)[C@@]3(C)[C@@H](OC(C)=O)[C@H]12,0.651µM,4.61µM,14.6µM,6.51µM,?,0.82µM
COc1ccc(N(CC(=O)Nc2cccc(SC)c2)S(C)(=O)=O)cc1Cl,?,0,0,0,0,0
COC(=O)C1=C(c2c(C)noc2C)C[C@@H]2CC[C@H]1N2C(=O)NCc1ccco1,0,0,0,0,0,0
CC(C)CCOP(=O)(c1ccc(N(C)C)cc1)C(O)c1c(Cl)cccc1Cl (stereo not given),16.4µM,0,0,0,0,?
CN1C(=O)NC(=O)C2(CCCC2)C1=O,0,0,0,0,0,0
COc1ccc(CCN(C)Cc2c(F)cccc2F)cc1OC,0,0,12µM,0,0,0
CCC1(NS(=O)(=O)c2ccc(N)cc2)C(=O)N(C)C(=O)N(C)C1=O,?,0,0,0,0,?
O=S(=O)(c1cccc2ccccc12)N1Cc2ccccc2-n2nncc2C1,12µM,0,?,0,0,23µM
c1cnc(N2CCC3(CCNCC3)CC2)nc1,23µM,-,-,-,-,?
O=C(CC[N+](=O)[O-])OCC1OC(O)C(OC(=O)CC[N+](=O)[O-])[C@@H](OC(=O)CC[N+](=O)[O-])C1OC(=O)CC[N+](=O)[O-] (stereo not given in full),5.8µM,-,-,-,-,?
O=S(=O)(c1cc(Cl)cc(Cl)c1)N1Cc2cc(-c3ccccc3)ccc2-n2nncc2C1,?,0,0,0,0,?
COc1c(C)cc(Br)cc1C(=O)Nc1ccc(-c2nc3ncccc3o2)cc1,4.6µM,-,0,-,0,6.5µM
O=C(Nc1c(Cl)cccc1Cl)Oc1cccc2cccnc12,4.6µM,3.7µM,?,6.5µM,?,4.1µM
COc1ccc(CN2Cc3cnnn3-c3ccccc3C2C)cc1 (stereo not given),16µM,?,?,0,13µM,?
CCOC(=O)[C@]12Cc3cc(C)ccc3[C@H]1N(C(C)C)C(=O)c1ccccc12,6.51µM,25.9µM,0,11.6µM,4.11µM,10.3µM
CC(C)CN(C(=O)CN1CC=C(c2ccccc2)CC1)c1c(N)n(CC(C)C)c(=O)[nH]c1=O,18µM,0,0,0,0,?
c1ccc(-c2ccc(C(c3ccccc3)n3ccnc3)cc2)cc1 (stereo not given),23.1µM,?,?,?,0,10.3µM
Nc1ccc(C2(c3ccc(N)cc3)CCCCC2)cc1,0,0,0,0,0,0
O=Cc1cn(CCCOc2ccccc2)c2ccccc12,?,0,0,0,0,?
SMILES,TDP1 cell noCPT,HT1080 IDH1KD tx,KB-V1 MDR tox,HT1080-NT tox,KB-3-1 cytotox,TDP1 cell CPT
CCOc1ccc(CC(=O)Nc2ccc3c(c2)N(C)C(=O)c2ccccc2S3)cc1OCC,?,-,0,-,0,?
CC1CN(C(=O)CCC(=O)N2CCC3(CC2)OCCO3)c2cc(Cl)ccc2O1 (stereo not given),0,0,0,0,0,0
CC(=O)c1ccc(N2CCN(c3ccc4cc(S(=O)(=O)N5CCCCC5)ccc4n3)CC2)cc1,3.7µM,-,0,-,0,?
O=C1CN=C(c2cccs2)c2c(sc3c2CCCC3)N1,?,10µM,?,11µM,?,16µM
CCC1CN1P(=O)(Oc1ccc(Cl)cc1)N1CC1CC (stereo not given),?,0,0,0,0,?
O=C(NCCc1ccccc1)c1ccc(CSc2nc3cccnc3n2Cc2ccc(F)cc2)cc1,15µM,-,0,-,0,?
C=C1C2CCC3[C@@](CC[C@@H]4C(C(=O)O)CC(OC5OC(CO)C(OS(=O)(=O)O)C(OS(=O)(=O)O)C5OC(=O)CC(C)C)C[C@]34C)(C2)C1O (stereo not given in full),0,-,-,-,-,0
Cc1nn(Cc2ccccc2)c(Cl)c1C(=O)OCC(=O)N1CCCC1,0,0,0,0,0,0
O=C(Nc1ccc2ccccc2c1)c1nn(C23CC4CC(CC(C4)C2)C3)cc1Br,20.6µM,0,0,0,0,18.4µM
CC1(C)N([O-])[N+](=O)C1(C)Br (stereo not given),0,-,-,-,-,?
CC(=O)OC1CC[C@]2(C#N)[C@H]3CC[C@]4(C)[C@H](C5C=CC(=O)O5)CCC4(O)C3CCC2(O)C1 (stereo not given in full),?,14.6µM,?,25.9µM,?,?
COc1ccc(NC2=CC(=O)CC(c3ccccc3)C2)c(OC)c1 (stereo not given),3.3µM,2.5µM,2.6µM,3.5µM,?,4.1µM
COc1ccc(S(=O)(=O)N2Cc3ccccc3-n3nncc3C2)cc1,15µM,0,0,0,0,16µM
O=C(O)CC[N+](=O)[O-],0,0,0,0,0,0
CCOC(=O)[C@]12Cc3cc(OC)ccc3[C@H]1N(Cc1ccccc1)C(=O)c1cc(F)c(F)cc12,?,0,?,0,?,?
